Experimental data from PubChem BioAssay AID1259343 (VanderVen Lab, College of Veterinary Medicine, Cornell …, 2017).
The campaign covered roughly 6,200 compounds. About 2,900 (47%) were called active. The set was probably picked from earlier hits. This is one part of the list. A number with no mark means an inactive call. No stated cut-off is given here; in the data, active means inhibition above about 50%; inactive means the rest.

assay: Mycobacterium tuberculosis growth inhibition, primary screen (AID 1259343); conditions: inhibition: at 10 µM, active compounds read high; outcome: 10 uM

Q: With `Nc1cccc(-c2cc(Nc3ccc(Oc4ccccc4)cc3)ncn2)c1` as the molecule, how does the inhibition read?
A: 9.35%

Q: Which inhibition does the source give for `Oc1c(N=Nc2ccccc2)cc2c3c1CCCN3CCC2` here?
A: 16.8%

Q: For `Cn1ccsc1=NC(=O)c1csc(-c2ccc(Cl)cc2)n1`, which inhibition is on record?
A: 15.8%

Q: Which inhibition does the source give for `COc1ccc(C(=O)c2ccccc2)c(O)c1O` here?
A: 68.3% (active)

Q: Which inhibition does the source give for `O=c1[nH]c(=S)[nH]nc1Cc1ccc(Cl)c(Cl)c1` here?
A: 96.8% (active)

Q: Which inhibition does the source give for `COc1ccc2oc(=Nc3cccc(C#N)c3)c(-c3nc4ccccc4[nH]3)cc2c1` here?
A: -9.36%

Q: For `CC(C)COc1ccc(NC(=O)c2ccnnc2)cc1Cl`, which inhibition is on record?
A: 50.1% (active)

Q: For `CCCc1cc(NC)n2nc(C)c(-c3ccccc3)c2n1`, which inhibition is on record?
A: 95.4% (active)

Q: With `COc1ccc(NC(=O)CNc2cc3c(cc2Cl)OCCCO3)cc1Cl` as the molecule, how does the inhibition read?
A: 92.9% (active)

Q: Which inhibition does the source give for `CC(=O)CCc1ccc(OCCCOc2ccc(Cl)c3cccnc23)cc1` here?
A: 69.7% (active)

Q: With `c1csc(-c2noc(CSc3nc4ccccc4o3)n2)c1` as the molecule, how does the inhibition read?
A: 100% (active)

Q: For `Cc1cccc(-c2ccc(NC(=O)C3CCN(C(=O)CC4=CCCCC4)CC3)cc2)c1`, which inhibition is on record?
A: 90.9% (active)

Q: For `CCCCN(CCCC)c1nc(OC)nc(-n2nnc(C(C)=O)c2C)n1`, which inhibition is on record?
A: 15%

Q: With `O=S(=O)(Nc1ccc(Br)cc1F)c1ccc(Cl)c(C(F)(F)F)c1` as the molecule, how does the inhibition read?
A: 88.3% (active)

Q: Which inhibition does the source give for `O=[N+]([O-])c1ccc(N2CCCCC2)cc1` here?
A: 48.6%

Q: Which inhibition does the source give for `CC(C)CC(NC(=O)c1ccc(Cl)cc1Cl)C(=O)Nc1ncn[nH]1` (centres undefined) here?
A: 3.98%

Q: With `Fc1ccccc1CSc1ncnc2c1nnn2Cc1ccccc1` as the molecule, how does the inhibition read?
A: 10.4%

Q: For `Cc1ccc(-c2cc(C(=O)O)n[nH]2)s1`, which inhibition is on record?
A: 99.8% (active)

Q: For `COc1ccc(F)cc1C(=O)C1CCCN(C(=O)Nc2ccc(SC)cc2)C1` (centres undefined), which inhibition is on record?
A: 2.1%

Q: With `Cc1nn(-c2ccccc2)c2[nH]cc(C(=O)Nc3ccc(N(C)C)cc3)c(=O)c12` as the molecule, how does the inhibition read?
A: 29%

Q: With `Cc1c(C(=O)NC(C)c2cccc(Cl)c2)oc2c1C(=O)CCC2` (centres undefined) as the molecule, how does the inhibition read?
A: 1.37%

Q: With `Clc1ccc(N=C2SCC3CCCCN23)cc1` (centres undefined) as the molecule, how does the inhibition read?
A: -1.03%

Q: For `COc1ccccc1-c1c(C)[nH]n2c(=O)cc(-c3ccc([N+](=O)[O-])cc3)nc12`, which inhibition is on record?
A: 77.8% (active)

Q: With `OCC1(Cc2ccccc2)CCCN(c2ccc(-c3ccccc3)nn2)C1` (centres undefined) as the molecule, how does the inhibition read?
A: 23.4%

Q: For `CNS(=O)(=O)c1ccc(C(=O)N2CCc3ccccc32)o1`, which inhibition is on record?
A: 89.9% (active)

Q: For `Oc1ccc(-c2ccc(I)cc2)cc1`, which inhibition is on record?
A: 20.3%

Q: For `COc1cccc(C(=O)N2CCC(c3nc(-c4ccc(C(F)(F)F)cc4)no3)CC2)c1`, which inhibition is on record?
A: 30.8%

Q: Which inhibition does the source give for `CCc1ccc(CNC(=O)c2cncc(Br)c2)s1` here?
A: 83.2% (active)

Q: Which inhibition does the source give for `FC(F)(F)c1cccc(Cc2noc(CN3CCC(OCc4ccccn4)CC3)n2)c1` here?
A: 32%

Q: Which inhibition does the source give for `CCc1c(C)nc(-n2nc(C)cc2NC(=O)C(CC)c2ccccc2)[nH]c1=O` (centres undefined) here?
A: 12.6%

Q: With `Cc1cc(=O)[nH]c(Nc2nc(C)c3cc(C)c(C)cc3n2)n1` as the molecule, how does the inhibition read?
A: -34.5%

Q: For `O=c1c2c(F)c(F)c(F)c(F)c2on2c3c(nc12)CCCC3`, which inhibition is on record?
A: 44.8%

Q: With `Cc1cc(C(=O)NCCc2ccccc2)n2nc(-c3ccccc3)cc2n1` as the molecule, how does the inhibition read?
A: 81.8% (active)

Q: Which inhibition does the source give for `C=CCn1c(-c2cc3c(s2)CCC(CC)C3)n[nH]c1=S` (centres undefined) here?
A: 3.05%
